The values that follow come from PubChem BioAssay (NCI).

About 83,000 compounds went through this panel and 20% of them were active in at least one assay; those are over-represented in the sample as a whole.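 48-hour exposure, single concentration, 96-well plates; percent growth endpoint where 0 means no net growth. Active: below 10.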 A number with no mark means an inactive call. Active and inactive are the calls of the source.

Some test systems named below: SR leukemia; RPMI-8226 leukemia; OVCAR-8 ovarian; OVCAR-4 ovarian; SK-OV-3 ovarian; IGROV1 ovarian; OVCAR-3 ovarian; HS 578T breast; NCI/ADR-RES ovarian; T-47D breast; BT-549 breast; MDA-MB-435 melanoma; SW-620 colon; MCF7 breast; HCT-116 colon; HCC-2998 colon; KM12 colon.
Holding throughout (assay): NCI-60 one-dose screen, 48 h (100 = growth as untreated, 0 = no growth, -100 = all killed)
What all share (conditions): 10 µM unless noted

In the case of `COc1cc2c(c(OC)c1OC)C(=O)CC(c1cccc(NC(=O)c3ccccc3Br)c1)O2` (stereo not given), the growth in the assay on SR leukemia is 68.4%; with RPMI-8226 leukemia, 58.2%; in the assay on OVCAR-8 ovarian, 80.1%; in the assay with OVCAR-4 ovarian it was 90%; with SK-OV-3 ovarian it was 108%; in the assay on IGROV1 ovarian, 102%. The growth with OVCAR-3 ovarian is 96.4%; in the assay on HS 578T breast, 79.5%; in the assay on NCI/ADR-RES ovarian, 91.3%; with T-47D breast it was 65.7%; with BT-549 breast it was 98.7%; in the assay with MDA-MB-435 melanoma it was 92.5%. The growth in the assay with SW-620 colon is 97.3%; in the assay with MCF7 breast, 78.2%; with HCT-116 colon, 75.6%; in the assay with HCC-2998 colon, 106%; with KM12 colon, 103%.
With `Cn1cc(-c2ccc3cc(-c4ccc(CC(=O)Nc5cc(C(C)(C)C)on5)cc4)cnc3c2)cn1`, the growth is 3.71% (active) with SR leukemia; 19.6% in the assay with RPMI-8226 leukemia; 20.4% with OVCAR-8 ovarian; -21.9% (active) in the assay on OVCAR-4 ovarian; 5.31% (active) in the assay on SK-OV-3 ovarian; 3.11% (active) with IGROV1 ovarian. Moreover, the growth with OVCAR-3 ovarian was 48.9%; in the assay on HS 578T breast, 9.69% (active); in the assay with NCI/ADR-RES ovarian, 33.1%; in the assay with T-47D breast, 34.5%; with BT-549 breast it was 33%; with MDA-MB-435 melanoma, 17.1%. Further, the growth is 40.8% in the assay on MCF7 breast, 9.3% (active) in the assay with HCT-116 colon, 57.8% in the assay on HCC-2998 colon and 9.57% (active) in the assay with KM12 colon.
On to `CCCCCCNc1nc(NCCCCCC)c2[nH]c(NCCCCCC)nc2n1`, for which the growth was -33.4% (active) in the assay on SR leukemia; -29.4% (active) in the assay with RPMI-8226 leukemia; 57.3% with OVCAR-8 ovarian; -16% (active) in the assay with OVCAR-4 ovarian; 102% with SK-OV-3 ovarian; 68.8% in the assay with IGROV1 ovarian. Further, the growth is 26.5% in the assay with OVCAR-3 ovarian; 55.7% with HS 578T breast; 90.3% in the assay with NCI/ADR-RES ovarian; 33.3% in the assay with T-47D breast; 71.6% with BT-549 breast; 67.5% in the assay on MDA-MB-435 melanoma. Further, the growth in the assay on SW-620 colon was 16.3%; in the assay with MCF7 breast, 20.9%; with HCT-116 colon it was -35% (active); with HCC-2998 colon, 46.6%; in the assay on KM12 colon it was 50.8%.
For `CCCCCCCCn1ccc2cc(NC(=O)Cn3cc(CN4CCN(CC)CC4)nn3)ccc21`, the growth is 2.27% (active) with SR leukemia; -10.7% (active) in the assay with RPMI-8226 leukemia; 83% in the assay on OVCAR-8 ovarian; 81.5% with OVCAR-4 ovarian; 99.6% in the assay on SK-OV-3 ovarian; 66.8% in the assay on OVCAR-3 ovarian. The growth was 86.2% in the assay with HS 578T breast; 97.7% in the assay with NCI/ADR-RES ovarian; 58.2% with T-47D breast; 71.8% with BT-549 breast; -84% (active) in the assay on MDA-MB-435 melanoma; -43% (active) with SW-620 colon. The growth was 38.9% with MCF7 breast, 61.8% in the assay on HCT-116 colon and 77.8% in the assay with KM12 colon.
Consider `Cc1cc2nc3c4ccccc4n(CCN(C)C)c3nc2cc1C`, for which the growth was 4.17% (active) in the assay on SR leukemia; -19.7% (active) in the assay on RPMI-8226 leukemia; 6.84% (active) in the assay with OVCAR-8 ovarian; -1.33% (active) in the assay on OVCAR-4 ovarian; 13.3% in the assay on SK-OV-3 ovarian; 5.07% (active) in the assay on IGROV1 ovarian. Moreover, the growth in the assay on OVCAR-3 ovarian is 18%; in the assay with HS 578T breast it was 3.81% (active); with NCI/ADR-RES ovarian it was 6.55% (active); in the assay on T-47D breast, 32.2%; in the assay with BT-549 breast, 53.1%; with MDA-MB-435 melanoma it was 8.26% (active). Also, the growth was -30.8% (active) with SW-620 colon; -0.456% (active) with MCF7 breast; 7.19% (active) in the assay on HCT-116 colon; 22.1% in the assay on HCC-2998 colon; 17.4% in the assay on KM12 colon.
On to `O=C(Cn1cc(CN2C(=O)c3ccccc3S2(=O)=O)nn1)Nc1cccc(Cl)c1`, for which the growth in the assay with SR leukemia was 113%; in the assay on RPMI-8226 leukemia it was 104%; in the assay on OVCAR-8 ovarian, 113%; with OVCAR-4 ovarian it was 109%; in the assay on SK-OV-3 ovarian it was 79.3%; in the assay with IGROV1 ovarian it was 108%. In addition, the growth in the assay on OVCAR-3 ovarian is 106%; with HS 578T breast, 107%; with NCI/ADR-RES ovarian, 93.1%; in the assay with T-47D breast it was 97%; in the assay on BT-549 breast it was 133%; in the assay with MDA-MB-435 melanoma, 100%. Besides, the growth is 102% with SW-620 colon; 92.5% with MCF7 breast; 98.8% with HCT-116 colon; 93.5% in the assay on HCC-2998 colon; 104% in the assay with KM12 colon.
Turning to `CC(C)CN1CC(C(=O)Nc2ccc3c(c2)-c2ccccc2C3)CC1=O` (stereo not given), the growth in the assay on SR leukemia was 63.4% [50 µM]; in the assay on RPMI-8226 leukemia it was 55% [50 µM]; in the assay on OVCAR-8 ovarian, 48.5% [50 µM]; in the assay with OVCAR-4 ovarian it was 71.2% [50 µM]; in the assay with SK-OV-3 ovarian, 74.6% [50 µM]; with IGROV1 ovarian, 67.9% [50 µM]. Further, the growth with OVCAR-3 ovarian was 75.6% [50 µM]; in the assay on HS 578T breast, 28.8% [50 µM]; in the assay on NCI/ADR-RES ovarian, 67.7% [50 µM]; in the assay with T-47D breast, 61.5% [50 µM]; with BT-549 breast it was 65% [50 µM]; in the assay on MDA-MB-435 melanoma, 90.2% [50 µM]. The growth in the assay with SW-620 colon was 93.3% [50 µM]; with MCF7 breast, 52.9% [50 µM]; in the assay with HCT-116 colon, 64.1% [50 µM]; with HCC-2998 colon it was 64.4% [50 µM]; with KM12 colon, 74% [50 µM].
For the molecule `O=C1C(Cl)=C(NCCN2CCOCC2)C(=O)c2ncccc21`, the growth was -17.9% (active) in the assay on SR leukemia; 20.4% with RPMI-8226 leukemia; 31.1% in the assay on OVCAR-8 ovarian; 95.8% in the assay on OVCAR-4 ovarian; 41.5% with SK-OV-3 ovarian; -58.8% (active) with IGROV1 ovarian. The growth was -63.5% (active) in the assay with OVCAR-3 ovarian; 1.02% (active) in the assay on HS 578T breast; 67.8% in the assay on NCI/ADR-RES ovarian; -40.8% (active) in the assay with T-47D breast; -91.5% (active) with BT-549 breast; 102% in the assay with MDA-MB-435 melanoma. Besides, the growth in the assay on SW-620 colon is -29.5% (active); in the assay on MCF7 breast, -50% (active); in the assay on HCT-116 colon it was -51.9% (active); in the assay with HCC-2998 colon it was 31.8%; in the assay on KM12 colon, 62.9%.
`Cc1ccc(-c2nc(C(Cl)Cl)nc3cc(C)nn23)cc1`: the growth was 9.7% (active) in the assay with SR leukemia; 33.4% with RPMI-8226 leukemia; 14.7% in the assay on OVCAR-8 ovarian; -21.5% (active) in the assay with OVCAR-4 ovarian; -12.7% (active) in the assay on SK-OV-3 ovarian; 6.31% (active) in the assay with IGROV1 ovarian. Further, the growth in the assay on OVCAR-3 ovarian is -24.3% (active); in the assay on HS 578T breast, -11.4% (active); with NCI/ADR-RES ovarian, 6.39% (active); in the assay on T-47D breast it was 40.9%; in the assay on BT-549 breast it was 55.5%; in the assay on MDA-MB-435 melanoma it was 12%. Besides, the growth in the assay on SW-620 colon is -28.5% (active); in the assay on MCF7 breast it was 20.6%; in the assay on HCT-116 colon it was 6.95% (active); with HCC-2998 colon, -69.3% (active); in the assay with KM12 colon, -9.44% (active).
